From PubChem BioAssay AID2576 (National Center for Advancing Translational Sciences (NCATS), 2010)
Several values for one entry are separate records, joined by “and”; a condition that tells them apart may be missing. Identical values can stand only once. Inconclusive results are not listed. More than one record can exist for a structure, and the calls need not agree. Activity calls are given as the source filed them. Calls come from the whole dose curve; as a rule, active = well fitted activation curve with a large enough effect; inconclusive = small, poorly fitted or top-dose-only effect, or effect the other way; inactive = flat fitted curve, though single readings scatter.

biological target: Pyruvate kinase PKM (Homo sapiens) (UniProt P14618); assay: Secondary LDH Assay for Activators of Human Pyruvate Kinase M2 isoform: for Probe SAR; settings: purified hPK-M2, LDH-coupled NADH fluorescence kinetic; series mostly up to 58.4 µM; activation: at the top concentration
Sequence (P14618 whole entry, looked up, canonical isoform): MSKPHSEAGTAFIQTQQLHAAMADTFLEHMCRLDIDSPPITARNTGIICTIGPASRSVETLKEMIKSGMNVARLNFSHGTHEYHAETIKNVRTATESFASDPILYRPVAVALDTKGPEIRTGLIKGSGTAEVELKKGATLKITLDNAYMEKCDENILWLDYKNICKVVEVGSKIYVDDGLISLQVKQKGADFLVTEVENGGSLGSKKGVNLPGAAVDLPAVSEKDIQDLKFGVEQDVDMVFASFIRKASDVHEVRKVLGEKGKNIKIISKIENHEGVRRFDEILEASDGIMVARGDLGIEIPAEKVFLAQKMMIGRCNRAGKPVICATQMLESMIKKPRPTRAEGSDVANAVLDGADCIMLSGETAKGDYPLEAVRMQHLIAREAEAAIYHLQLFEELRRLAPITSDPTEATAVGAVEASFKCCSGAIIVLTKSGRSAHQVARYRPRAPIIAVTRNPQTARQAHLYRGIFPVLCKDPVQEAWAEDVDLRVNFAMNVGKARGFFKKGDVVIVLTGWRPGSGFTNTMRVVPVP
Source text: NIH Chemical Genomics Center [NCGC] Matthew G. Vander Heiden, M.D., Ph.D. [Harvard Medical School, 77 Avenue Louis Pasteur, Boston, MA 02115] NCGC Assay Overview: Human pyruvate kinase muscle 2 (hPK-M2)enzyme was supplied as a highly purified (>95% pure) preparation from Harvard Medical School and a secondary assay was used to evaluate compounds. This assay couples the formation of pyruvate from hPK-M2 using lactate dehydrogenase (LDH) and NADH. The depletion of NADH is followed in a fluorescent-based kinetic assay that follows the formation of pyruvate to lactate, as catalyzed LDH (described by Hannaert et al., 2002)1 Pyruvate kinase substrates, PEP and ADP, were present in the assay at 0.1 mM and 4 mM respectively. In this kinetic assay initial rates were determined by following the fluorescence of NADH depletion.
NCGC Assay Protocol Summary: Three uL of substrate mix (final concentration, 50 mM Tris-Cl pH 8.0, 200 mM KCl, 15 mM MgCl2, 0.1 mM PEP, 4.0 mM ADP, and 0.2 mM NADH) was dispensed into black-solid 1536 well plates. 23 nL of compounds were delivered by a pin tool and 1 uL of enzyme mix (final concentrations, 10 nM hPK-M2 and 1 uM of LDH) was added. Plates were immediately placed in ViewLux (Perkin Elmer) and NADH fluorescence was determined at 30 second exposure intervals for between 3 and 6 minutes. Data were normalized to the uninhibited and EC100 activation using known activators such as fructose-bis-phosphate.

| SMILES | activation | Potency |
| --- | --- | --- |
| COc1ccc(OC2=NS(=O)(=O)c3ccccc32)cc1 | 1.11% (inactive) |  |
| Cc1ccc(OC2=NS(=O)(=O)c3ccccc32)cc1 | -2.38% (inactive) |  |
| Cc1ccc(NS(=O)(=O)c2ccc(F)cc2)cc1C | 14.6% (inactive) |  |
| O=C1c2ccccc2C(=O)N1Cc1ccccn1 | 6.36% (inactive) |  |
| Cc1ccc(NS(=O)(=O)c2cc3c(cc2N2CCCCC2)NC(=O)CC3)cc1C | 7.97% (inactive) |  |
| O=C1c2ccccc2C(=O)N1c1cccc(O)c1 | -6.18% (inactive) |  |
| Cc1ccccc1Nc1c(-c2ccc(Cl)s2)nc2ccccn12 | 0.026% (inactive) |  |
| Nc1cc(S(=O)(=O)N2CCN(S(=O)(=O)c3ccc4c(c3)OCCO4)CC2)ccn1 | 20.4% (inactive) |  |
| Cc1ccccc1NS(=O)(=O)c1ccc2c(c1)CCC(=O)N2 |  | 6.51 µM (active) |
| Cc1cccc(NS(=O)(=O)c2ccc3c(c2)CCC(=O)N3)c1 |  | 1.83 µM (active) |
| Cc1ccc(NS(=O)(=O)c2cccc(F)c2)cc1C | 18.4% (inactive) |  |
| Cc1ccc(NS(=O)(=O)c2cccc(Cl)c2)cc1C | 27.6% (inactive) |  |
| O=C1c2ccccc2C(=O)N1c1ccncc1 | 11.9% (inactive) |  |
| CN(C)c1cccc(S(=O)(=O)N2CCN(S(=O)(=O)c3ccc4c(c3)OCCO4)CC2)c1 | 2.94% (inactive) |  |
| COc1cccc(Cn2ncc3c4sc(SC)cc4n(C)c3c2=O)c1 |  | 0.206 µM (active) |
| CSc1cc2c(s1)c1cnn(Cc3cccc(N)c3)c(=O)c1n2C |  | 0.058 µM (active) |
| Cc1ccc(NS(=O)(=O)c2cccc(C(=O)O)c2)cc1C | 14.2% (inactive) |  |
| O=C1CCc2cc(S(=O)(=O)Nc3ccccc3Cl)ccc2N1 | 16.6% (inactive) |  |
| O=C1CCc2cc(S(=O)(=O)Nc3cccc(-c4ccccc4)c3)ccc2N1 | 15.2% (inactive) |  |

| SMILES | activation | Potency |
| --- | --- | --- |
| Cc1cc2c(s1)c1cnn(Cc3cc(F)c(F)cc3F)c(=O)c1n2C |  | 0.398 µM (active) |
| COc1cccc(N2C(=O)c3ccccc3C2=O)c1 | 17.9% (inactive) |  |
| O=C1CCc2cc(S(=O)(=O)NCc3ccccc3)ccc2N1 | 23.2% (inactive) |  |
| Cc1ccc(NS(=O)(=O)c2cc3c(cc2Cl)NC(=O)CO3)cc1C |  | 0.819 µM (active) |
| O=C1c2ccccc2C(=O)N1c1ncccc1O | 2.37% (inactive) |  |
| Cc1cc2c(s1)c1cnn(Cc3ccccc3F)c(=O)c1n2C |  | inactive and 291 nM (active) |
| Cc1ccc(N(C)S(=O)(=O)c2ccc3c(c2)CCC(=O)N3)cc1C | 0.911% (inactive) |  |
| O=C1c2ccccc2C(=O)N1c1ccc(Cl)cc1 | 16.4% (inactive) |  |
| O=S1(=O)N=C(Oc2ccc(Cl)cc2)c2ccccc21 | -1.7% (inactive) |  |
| Cc1ccc(NS(=O)(=O)c2cc3c(cc2-c2ccsc2)NC(=O)CO3)cc1C | 16.6% (inactive) |  |
| O=C1CCc2cc(S(=O)(=O)Nc3ccccn3)ccc2N1 | -3.58% (inactive) |  |
| COc1ccccc1NS(=O)(=O)c1ccc2c(c1)CCC(=O)N2 | 20.2% (inactive) |  |
| Cc1cc(C)n2c(Nc3ccccc3)c(-c3ccc(C)o3)nc2n1 | -2.4% (inactive) |  |
| Cc1ccc(NS(=O)(=O)c2cc3c(cc2Cl)CCC(=O)N3)cc1C |  | 0.461 µM (active) |
| O=S1(=O)N=C(Oc2cccc(Cl)c2)c2ccccc21 | -0.852% (inactive) |  |
| Cc1ccc(NS(=O)(=O)c2cc3c(cc2N(C)C)CCC(=O)N3)cc1C |  | 1.46 µM (active) |
| Cc1ccc(NS(=O)(=O)c2ccc(N3CCCC3=O)cc2)cc1C | 14.4% (inactive) |  |
| Cc1cc(N2C(=O)c3ccccc3C2=O)no1 | -1.03% (inactive) |  |
| O=C1c2ccccc2C(=O)N1c1cnc2ccccc2c1 | 21.2% (inactive) |  |
